Molecules are shown by their SMILES. Screen size: about 1,700 compounds; about 65 (4%) were called active.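 Rule for the calls: active = fluorescence ratio to DMSO above its plate's cutoff, the plate mean ratio plus 5 SD (cut at about 210% in these data); inactive = the rest.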 The list is a sample of the results.

The test is described as follows: compound autofluorescence in empty-vector yeast, confirmation, artefact control for antifungal efflux pump inhibitor project, S. cerevisiae AD/pABC3, flow cytometry, Cherry Pick1 set (AID 588517).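 Note: unstained yeast with no Nile Red so the signal is compound autofluorescence.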 The settings on record: at 10 µM, active compounds read high. For orientation: A flow cytometer gives signals particle by particle.
Take `O=C(Cn1c(COc2ccccc2)nc2ccccc21)Nc1cc(Cl)c(Cl)cc1Cl`: the fluorescence ratio to DMSO is 93.4% (inactive). Next, `COc1ccccc1NC(=O)C1CCCN1S(=O)(=O)c1ccc(Cl)cc1` (stereo unspecified): 108% (inactive); `Cc1cc(C(=O)Nc2ccc(C)c(S(=O)(=O)N3CCOCC3)c2)c2ccccc2n1`: 91.8% (inactive). `CCCCN1C(=O)/C(=C/C=C2/C=Cc3ccccc3N2CC)SC1=S`: the fluorescence ratio to DMSO is 68.5% (inactive). The figure for `O=C(/C=C/c1c(Cl)cccc1Cl)NCc1ccccc1` is 98.2% (inactive). As for `CCOc1ccc2nc(Cl)c(C3CC(c4ccccc4)=NN3C(=O)c3cccs3)cc2c1` (stereo unspecified), the fluorescence ratio to DMSO was 95.5% (inactive).

As for `O=C(Nc1ccc(NC(=O)c2cccs2)cc1)c1ccc2ccccc2c1`, the fluorescence ratio to DMSO is 109% (inactive). Next, `CSCCC(NS(=O)(=O)c1ccc(C)cc1)C(=O)N1CCCC1` (stereo unspecified): 90.1% (inactive). Turning to `NNC(=O)COc1ccc(C2SCCS2)cc1`, the fluorescence ratio to DMSO is 85.2% (inactive).

Regarding `Cc1ccc(/C=C(\C#N)C(=O)Nc2cccc3ncccc23)o1`, the fluorescence ratio to DMSO is 98.6% (inactive). Next, `Cc1nc2c(C(=O)NCc3ccc4c(c3)OCO4)c[nH]n2c(=O)c1Cc1ccccc1F`: 84.3% (inactive). For `Cc1ccc2[nH]c3c(=O)n(CC(=O)NCCc4ccc(Cl)cc4)ncc3c2c1`, the fluorescence ratio to DMSO was 107% (inactive). Consider `CC[n+]1cc(C)ccc1/C=C/c1ccc(N(C)C)cc1`, for which the fluorescence ratio to DMSO was 1680% (active). The figure for `CCCCOc1ccc(C(=O)NCC(=O)OCC(=O)c2c(N)n(C)c(=O)n(C)c2=O)cc1` is 97.6% (inactive).

On to `CCOc1ccc(/C=C2\SC(=S)N(NC(=O)c3ccncc3)C2=O)cc1OC`, for which the fluorescence ratio to DMSO was 100% (inactive).

As for `COc1ccc(C(=O)C2CCCN(Cc3cccn3-c3ccccn3)C2)c(C)c1` (stereo unspecified), the fluorescence ratio to DMSO is 109% (inactive). For `COc1ccc(NC(=S)N2CCc3cc(OC)c(OC)cc3C2)cc1`, the fluorescence ratio to DMSO was 102% (inactive). Next, `COc1ccc(-c2sc3ccccc3c2-c2ccc(OCCN3CCOCC3)cc2)cc1`: 108% (inactive).

Consider `CN=C(c1ccccc1)c1c(C)cccc1C`, for which the fluorescence ratio to DMSO was 103% (inactive). For `CCOC(=O)c1c(NC(=S)NC(=O)c2ccco2)sc2c1CCCC2`, the fluorescence ratio to DMSO is 81.2% (inactive). On to `CN(C)S(=O)(=O)c1cc(C(=O)Nc2ccn(C)n2)c(Cl)cc1Cl`, for which the fluorescence ratio to DMSO is 93.7% (inactive). Regarding `CCCc1nc(N2CCN(C)CC2)c2sc(=S)n(-c3ccccc3)c2n1`, the fluorescence ratio to DMSO is 99.3% (inactive). The figure for `CCNc1c(NS(=O)(=O)c2ccc(C3CCCCC3)cc2)c(=O)oc2ccccc12` is 94% (inactive). `O=C(CSc1nnc(-c2cccnc2)n1Cc1ccco1)c1ccc(Cl)c(Cl)c1`: the fluorescence ratio to DMSO is 104% (inactive).

Turning to `COc1ccccc1CSc1ncc(-c2ccc([N+](=O)[O-])cc2)[nH]1`, the fluorescence ratio to DMSO was 110% (inactive).

Turning to `CN1CCN(S(=O)(=O)c2ccc(NC(=S)NC(=O)C3CC3)cc2)CC1`, the fluorescence ratio to DMSO was 106% (inactive). The figure for `O=C1NC(=O)C2C1C(c1ccc([N+](=O)[O-])cc1)=NN2Cc1ccccc1` (stereo unspecified) is 152% (inactive); for `Cc1ccc(Cn2c(C)nc3c(c2=O)c2nc4ccccc4nc2n3Cc2ccco2)cc1` it is 105% (inactive); for `CCOc1ccccc1/C=c1\sc2nc(-c3ccco3)nn2c1=O` it is 126% (inactive).

In the case of `COc1ccc2sc(-c3ccccc3OC)c(-c3ccc(OCCN4CCCC4)cc3)c2c1`, the fluorescence ratio to DMSO is 112% (inactive). Next, `Cc1c(CCOC(=O)CC23CC4CC(CC(C)(C4)C2)C3)sc[n+]1Cc1ccc([N+](=O)[O-])cc1`: 106% (inactive). `Cc1ccc2c(c1)NC(=O)[C@@]1(C)[C@@H](c3ccccc3)[C@H]3COc4ccc(Cl)cc4[C@@H]3N1C2=O`: the fluorescence ratio to DMSO is 103% (inactive). On to `CCc1ccc(NC(=O)Cn2ncn3c(cc4ccccc43)c2=O)cc1`, for which the fluorescence ratio to DMSO was 105% (inactive). The figure for `O=S(=O)(c1ccccc1)N1CCc2ccccc21` is 163% (inactive). Next, `CC12CCC(C(=O)N(c3cccc(Cl)c3)C1=O)C2(C)C` (stereo unspecified): 102% (inactive). On to `Cc1nn(C)cc1N1C(=O)c2cccc3c(N)ccc(c23)C1=O`, for which the fluorescence ratio to DMSO was 111% (inactive). Next, `Cc1cc(C)cc(NC(=O)C(OC(=O)c2ccc(O)cc2)c2ccccc2)c1` (stereo unspecified): 103% (inactive).

As to `COc1ccccc1/C=C/C=N/n1c(-c2ccc(Cl)cc2Cl)n[nH]c1=S`, the fluorescence ratio to DMSO is 101% (inactive).

On to `COc1cccc(NC(=O)CN(C)C(=O)/C=C/c2cc(OC)ccc2OC)c1`, for which the fluorescence ratio to DMSO was 91.9% (inactive). Next, `Cc1oc2cc3oc(=O)ccc3cc2c1C`: 104% (inactive); `Cc1ccc(Cn2nnc3c(=O)[nH]c(C4CCN(S(=O)(=O)/C=C/c5ccccc5)CC4)nc32)cc1`: 110% (inactive). Turning to `CC(/C=C/c1ccccc1)=N\NC(=O)C1CC1(C)c1ccccc1` (stereo unspecified), the fluorescence ratio to DMSO was 94.4% (inactive). For the molecule `CC1CCc2c(sc(NC(=O)c3ccc(Cn4cc(Br)cn4)o3)c2C(N)=O)C1` (stereo unspecified), the fluorescence ratio to DMSO was 100% (inactive). The figure for `CCn1c(/C=C/c2ccc([N+](=O)[O-])o2)nc2ccccc2c1=O` is 431% (active). Next, `CC(/C=N/NC(=O)c1cc(-c2ccc3ccccc3c2)n[nH]1)=C\c1ccco1`: 88.7% (inactive). As for `C=CCC[C@@H](Cc1ccc(F)cc1)C(=O)OC[C@H](Cc1c[nH]c2ccccc12)NC(=O)[C@@H](CC=C)CC(=O)N(CCO)Cc1ccccc1`, the fluorescence ratio to DMSO was 92.1% (inactive). The figure for `C[n+]1ccc(/C=C/c2c[nH]c3ccccc23)cc1` is 385% (active).

Take `CCNC(=O)c1c(O)c2cccc3c2n(c1=O)CC3`: the fluorescence ratio to DMSO was 83.8% (inactive). Consider `Cc1ccc(N=C2NC(=O)/C(=C/C=C/c3ccco3)S2)cc1C`, for which the fluorescence ratio to DMSO was 104% (inactive). With `O=C(Cc1ccc(Br)cc1)N1CCN(c2ccccn2)CC1`, the fluorescence ratio to DMSO is 98.2% (inactive). The figure for `C/C(N)=C(/C#N)C(=O)COC(=O)c1cc(-c2cccc(Br)c2)nc2ccccc12` is 110% (inactive); for `CSCCC(NC(=O)COc1ccccc1)C(=O)OCCOc1ccc(Br)cc1` (stereo unspecified) it is 93.4% (inactive); for `CCCCCC(=O)Nc1ccc(C(=O)N/N=C/c2ccc([N+](=O)[O-])cc2)cc1` it is 103% (inactive). Next, `Cc1cccc(NC(=O)COc2ccccc2C)n1`: 95% (inactive); `Cc1csc(NC(=O)c2ccc(-c3ccc(Cl)cc3Cl)o2)n1`: 96.6% (inactive). For the molecule `O=C(CCCCCn1c(=O)[nH]c2ccccc2c1=O)NCCc1c[nH]c2ccccc12`, the fluorescence ratio to DMSO is 110% (inactive). As to `COc1ccc(/C=C(\C#N)c2c[nH]c3ccccc23)cc1`, the fluorescence ratio to DMSO is 106% (inactive). Next, `O=C(OCc1ccc(-c2ccccc2)cc1)c1cccc(O)c1`: 116% (inactive). Next, `COc1ccc(C(=O)NC2CCCc3c2cnn3-c2cccc(C)c2C)c(OC)n1` (stereo unspecified): 92.9% (inactive); `O=C(CN1C(=O)C2C3CCC(C3)C2C1=O)Oc1ccc2ccccc2c1` (stereo unspecified): 107% (inactive); `CCOc1ccc(C2/C(=C(/O)c3ccc4c(c3)CC(C)O4)C(=O)C(=O)N2CCCn2ccnc2)cc1` (stereo unspecified): 107% (inactive). Next, `O=C(Cc1ccccc1)NCC1OCCc2ccccc21` (stereo unspecified): 109% (inactive); `COc1ccc2[nH]c3c(C)c4cc[n+](C)cc4c(C)c3c2c1`: 115% (inactive); `Cc1cc(/C=N/NC(=O)CC2(C)OCCO2)c(C)n1-c1ccc(Cl)c(Cl)c1`: 102% (inactive).

Consider `O=C(CNC(=O)c1ccc(-c2ccccc2)cc1)OCc1ccc(Cl)cc1`, for which the fluorescence ratio to DMSO was 110% (inactive). `O=C(NCc1ccccc1)C(=O)NCC1OCCN1S(=O)(=O)c1ccc(Br)cc1` (stereo unspecified): the fluorescence ratio to DMSO was 90.8% (inactive). As for `Cc1ccc(OCc2cc(C(=O)N(C)CCc3ccccc3)no2)cc1C`, the fluorescence ratio to DMSO is 106% (inactive). The figure for `CC(C)C(=O)N1CCC2(CC1)Oc1ccc(F)cc1C(=O)C21CC(c2ccccc2)=NO1` (stereo unspecified) is 97.8% (inactive); for `COc1cccc(-c2sc3ccc(OC)cc3c2-c2ccc(OCCN3CCCCC3)cc2)c1` it is 103% (inactive); for `COc1ccc(C(=O)NC(=S)Nc2ccc(N3CCCC3)cc2)cc1OC` it is 102% (inactive).

Consider `CCCc1nnc(SCC(=O)Nc2ccc(C(=O)OCC)cc2)o1`, for which the fluorescence ratio to DMSO is 116% (inactive). Turning to `CCOC(=O)CNC(=O)CSc1nnnn1-c1cc(C)ccc1C`, the fluorescence ratio to DMSO was 101% (inactive).

Take `CCCCCCCCCCCCCCCC(=O)OC/C=C(C)/C=C/C=C(C)/C=C/C1=C(C)CCCC1(C)C`: the fluorescence ratio to DMSO is 106% (inactive).

Consider `COc1ccc(C(=O)NC2CC(C)(C)Cc3c2cnn3-c2ccccc2)c(OC)c1` (stereo unspecified), for which the fluorescence ratio to DMSO was 100% (inactive). In the case of `Cc1nn(C)cc1C(=O)Nc1ccccc1Br`, the fluorescence ratio to DMSO was 85.7% (inactive). Consider `COc1ccc(S(=O)(=O)N2CCOC2CNC(=O)C(=O)NCc2ccc(F)cc2)cc1` (stereo unspecified), for which the fluorescence ratio to DMSO is 113% (inactive).

The record behind these values is PubChem BioAssay AID588517 (NMMLSC, 2011).
